D2 PAM-1 = D2 dopamine receptor (human) potentiation. P14416. HEK293 T-REx D2, calcium flux, EC20 dopamine potentiation. potentiation, % at 10 µM. hit rate 0.34% among 340,000;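 active = potentiation over 3 SD above the plate norm, cut at about 30% in these data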
Target sequence (P14416 whole entry, looked up): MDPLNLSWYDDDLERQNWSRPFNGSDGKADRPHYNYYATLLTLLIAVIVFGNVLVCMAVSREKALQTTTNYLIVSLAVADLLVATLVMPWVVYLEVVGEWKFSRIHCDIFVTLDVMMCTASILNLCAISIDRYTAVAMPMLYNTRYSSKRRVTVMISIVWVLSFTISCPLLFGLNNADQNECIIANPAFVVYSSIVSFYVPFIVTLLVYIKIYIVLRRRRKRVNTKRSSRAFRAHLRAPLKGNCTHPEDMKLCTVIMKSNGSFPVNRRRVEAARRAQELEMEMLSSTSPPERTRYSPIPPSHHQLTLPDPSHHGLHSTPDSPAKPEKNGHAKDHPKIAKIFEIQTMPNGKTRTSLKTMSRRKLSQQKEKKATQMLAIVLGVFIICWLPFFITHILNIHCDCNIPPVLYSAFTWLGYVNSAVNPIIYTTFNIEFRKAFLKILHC
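Calcium flux readout, no-wash dye, 1 read/s. Inducible HEK293 Trex D2 line, overnight 30 C. Compound alone 180 s (agonist flags), then EC20 dopamine, another 180 s to score potentiation.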
D2 antagonist = antagonizes the human D2 dopamine receptor | AID 485344 | HEK293 TREx D2 cells, calcium flux, dopamine EC80 | hit rate 2% among 340,000 | inhibition, % at 10 µM; in the data active = inhibition above about 30%; inactive = below that, where a call was filed
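Measurement of antagonist activity uses fluorescent calcium dye in inducible HEK293 T-REx D2 cells: 10 s baseline, compound addition with 180 s read, EC80 dopamine addition with a further 180 s read.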
D2 ag-1 = agonists of human D2 dopamine receptor (beta-arrestin) | hit rate 0.084% among 360,000 | DiscoveRx PathHunter D2 beta-arrestin, luminescence, 90 min; 100% = 57 uM dopamine signal | AID 624465 | activation, % (concentration not given with the values); in the data active = activation above about 40%; inconclusive = between about 15% and that limit
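Agonist mode: compounds alone added to overnight-plated D2 PathHunter cells for 90 min at 37 C, with 57 uM final dopamine (EC100) defining full response. Beta-arrestin recruitment detected by chemiluminescent reagent, read after 1 h at ambient temperature.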
D2 ag-2 = activates the human D2 dopamine receptor; activation, % at 2 µM; P14416; AID 485358; HEK293 T-REx D2 cells, calcium flux agonist mode; hit rate 0.53% among 340,000;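 active = activation over 3 SD above normal in the single-dose calcium agonist read, cut at about 30% in these data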
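Calcium-flux readout, 1 cycle/sec over 180 s following compound pin transfer, in inducible HEK293 Trex D2 cells (force-coupled); dopamine controls included. Positive calcium responses during this window marked compounds as potential agonists.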
D2 PAM-2 = human D2 receptor positive allosteric modulation; P14416; DiscoveRx D2 beta-arrestin cells, luminescence, 90 min; 100% = 57 uM dopamine signal; potentiation, % (no concentration beside the values); hit rate 0.23% among 360,000; in the data active = potentiation above about 50%; inconclusive = mostly about 30% to 49%
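PathHunter beta-arrestin assay in DiscoveRx D2 cells. Compounds were added with an EC20 of dopamine (50 nM final) for 90 min at 37 deg C. Luminescence was read 1 h after detection reagent, with 57 uM dopamine as the EC100 control.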
Anesthetic bind = candidate novel general anesthetic via apoferritin binding; Potency, µM (top dose mostly 77.5 µM), usual class: inhibitors; AID 485281; hit rate 0.074% among 350,000; P02791; apoferritin/1-aminoanthracene competitive binding, fluorescence; active = well fitted inhibition curve with a large enough effect; inconclusive = small, poorly fitted or top-dose-only effect; inactive = no such curve, though single readings can be large or run the other way; also: nearly all actives have a fitted effect of over 20% in size
Target sequence (P02791 2-175 limits assumed): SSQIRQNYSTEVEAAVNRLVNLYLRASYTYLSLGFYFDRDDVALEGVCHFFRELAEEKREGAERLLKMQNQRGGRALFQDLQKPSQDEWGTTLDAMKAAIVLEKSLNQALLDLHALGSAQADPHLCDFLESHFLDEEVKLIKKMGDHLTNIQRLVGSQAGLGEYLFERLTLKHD
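Horse-spleen apoferritin (10 uM) in 50% saturated 1-aminoanthracene in PBS was incubated 10 min at room temperature with compound. Fluorescence (ex 380, em 535 nm) was normalized to free and bound 1-AMA, with concentration-response fitted by a four-parameter Hill equation.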
Of the large screens only hits and unclear results are named; the others gave an inactive call. An excerpt weighted towards active compounds, which were near 2.5% of everything screened.

Cc1ccc2nsnc2c1N(S(C)(=O)=O)S(C)(=O)=O	none
Cc1sc2ncnc(OCC(=O)N3CC(=O)Nc4ccccc43)c2c1C	D2 PAM-1 32
CCN(CC)c1ccc(/C=C(/C#N)C(=O)NCc2ccccc2)o1	D2 ag-2 43, Anesthetic bind inconclusive
Cc1ccc(NC(=O)N2CCC(C(=O)NCc3ccccc3)CC2)cc1	D2 antagonist 39
CCc1cc(=O)oc2cc(OCC(=O)NCCCn3ccnc3)ccc12	D2 antagonist 37
Cc1ccc(S(=O)(=O)C2(C(=O)Nc3ccc(Cl)c(C(F)(F)F)c3)CC2)cc1	none (no result: D2 antagonist, D2 ag-1, D2 PAM-2)
Cc1ccc(S(=O)(=O)N(Cc2ccccc2)Cc2ccco2)cc1	D2 antagonist 33
COc1ccccc1CN1CCN(Cc2nc(-c3ccc(C)cc3)oc2C)CC1	none
CCOc1ccc(C(=O)NCCCCNC(=O)c2ccc(OCC)cc2)cc1	none
COC(=O)c1ccc(-c2csc(NC(=O)c3ccc(S(=O)(=O)N4CCc5ccccc5C4)cc3)n2)cc1	none
Cc1cc(OCCN2CCCCC2)nc2ccccc12	D2 antagonist 30.6
OC1(c2ccc(F)cc2)CCN(Cc2cccnc2)CC1	D2 antagonist 34
COc1ccc(C(=O)Nc2ccc(N3CCN(Cc4ccccc4)CC3)cc2)cc1	none
CCCN(C(=O)c1c(-c2ccccc2)noc1C)c1c(N)n(Cc2ccccc2)c(=O)[nH]c1=O	D2 antagonist 65.5 (no result: Anesthetic bind)
CCN(CC)C(=O)c1cc(S(=O)(=O)N2CCCCC2)c[nH]1	D2 antagonist 32.7
CC(C)c1ccccc1NC(=S)NC(=O)C1CCCCC1	none (no result: D2 PAM-1, D2 antagonist, D2 ag-2, Anesthetic bind)
CN1CCN(CC(O)COc2ccccc2)CC1 (stereo unspecified)	D2 antagonist 33
Cc1nn(-c2ccccc2)c(N)c1C1(O)C(=O)N(C(C)C)c2ccccc21 (stereo unspecified)	none
CCCc1cc(C(=O)Cc2ccccn2)c(O)cc1O	D2 antagonist 36.6
CCc1nn2c(=O)cc(COc3ccc(/C=C4\C(=N)N5N=C(C)SC5=NC4=O)cc3)nc2s1	none (no result: D2 PAM-1)
COc1cccc(-c2nn(C)c3sc(C(=O)N4CCN(c5cccc(C)c5)C(C)C4)cc23)c1 (stereo unspecified)	none (no result: D2 antagonist, D2 ag-1, D2 PAM-2)
NC(=O)c1ccc(NC(=O)C2CC2)cc1	none
O=C(/C=C/c1cccc([N+](=O)[O-])c1)Nc1ccc(Cl)cn1	none
Cc1cccc(N2CCN(C(=O)CCn3c(=O)[nH]c4ccsc4c3=O)CC2C)c1 (stereo unspecified)	D2 ag-1 56, D2 PAM-2 inconclusive
Cc1ccc(C)c(N2CCN(CCCNC(=O)Cn3c(=O)c4cccn4c4cccnc43)CC2)c1	D2 antagonist 62.7
CCOC(=O)C1CCCN(Cc2ccc(OCc3ccccc3)cc2)C1 (stereo unspecified)	D2 antagonist 86.1, Anesthetic bind inconclusive
S=C(NCc1ccccc1)NC1CCCCC1	none
O=C(CCl)Nc1cn(-c2ccccc2)nc1-c1ccccc1	none
C=CCN=C1S/C(=C/c2cccc([N+](=O)[O-])c2)C(=O)N1CC=C	none
CC(=O)OC(C)CS(=O)(=O)c1ccccc1 (stereo unspecified)	D2 antagonist 30
Cc1cc(NC(=O)c2ocnc2C)no1	none
CCCCCCCCCCCCCCCCn1cc[n+](CC(C)=O)c1	Anesthetic bind inconclusive
CCNc1ccc(S(=O)(=O)N2CCCCC2)cn1	D2 antagonist 33 (no result: Anesthetic bind)
Cc1cc2nc(-c3ccc(NC(=O)C(C)C)cc3)oc2cc1C	D2 antagonist 32
CC(=O)Nc1ccc(S(=O)(=O)Nc2ccc(F)c([N+](=O)[O-])c2)cc1	D2 antagonist 43
Cc1cc(C)n(-c2cc(N3CCOCC3)ncn2)n1	none
Cc1ccc(-c2c3c(=O)n(C)c(=O)n(C)c3c3cnc4ccccc4n23)cc1	none (no result: D2 antagonist, D2 ag-1, D2 PAM-2)
COc1ccc2c(c1)[nH]c1c(=O)n(Cc3ccccn3)cnc12	none
Cc1ccc(/C=N/NC(=O)CSc2nnc(-c3ccc(Cl)cc3)n2-c2ccccc2)o1	D2 ag-1 inconclusive, D2 PAM-2 87.6
COc1cccc(Nc2nc(=O)[nH]nc2C)c1	D2 antagonist 34.2 (no result: D2 PAM-1)
O=C(NC1CCCCC1)c1ccc(S(=O)(=O)NCc2ccco2)cc1	none
O=C(CSc1ccccc1Cl)c1ccco1	Anesthetic bind 25µM
CCOC(=O)c1c(C=O)c2sc(C)cc2n1C	D2 antagonist 43
Cc1ccc(C(=O)NC2CCCC2)cc1S(=O)(=O)N1CCCCC1	D2 antagonist 31.8
CC(=O)N1CCN(C(C)=O)C1c1ccccc1	none
COCCN(C(=O)CCC(=O)Nc1cc(C)on1)C(C(=O)NC(C)(C)C)c1ccccc1Cl (stereo unspecified)	D2 antagonist 45.3 (no result: D2 PAM-1)
CCOC(=O)C1=C(O)C(=O)N(c2ccc(S(N)(=O)=O)cc2)C1c1ccc(OC)cc1OC (stereo unspecified)	D2 PAM-1 41.6
O=C(/C=C/c1cccc(Br)c1)NC1CCN(Cc2ccccc2)CC1	D2 antagonist 71.8
O=C(Nc1ccc(S(=O)(=O)N2CCCC2)cc1)c1cc(F)c(F)cc1Cl	none
O=C(NCC1CCCN(C(=O)c2cc(Cl)ccc2F)C1)c1ccc(F)cc1 (stereo unspecified)	none
COC(=O)CCC(=O)OC1(C)C(=O)C2=CN(C(CO)CO)C(c3ccc(OC)cc3)=CC2=C(Br)C1=O (stereo unspecified)	D2 antagonist 30 (no result: D2 ag-1, D2 PAM-2)
Cc1ccc(CN2CCN(CCC(C)C)C(CCO)C2)s1 (stereo unspecified)	D2 antagonist 56.8
Cc1cc(S(=O)(=O)NCCc2ccccc2)c(C)s1	Anesthetic bind 8.9µM
Cc1ccccc1Cc1c(C)nc2ncnn2c1C	D2 PAM-2 inconclusive
CC(=O)N(Cc1ccco1)C1(C(=O)NC2CCCCC2)CCCCC1	none (no result: D2 PAM-1, D2 antagonist, D2 ag-2)
Cc1cccc(NC(=O)C2CCN(S(=O)(=O)c3ccc4c(c3)OCCO4)CC2)n1	none (no result: Anesthetic bind)
CCCN1CCN(CC(=O)Nc2nnc(C)s2)CC1	none
c1ccc(-c2ccccc2OCCCCN2CCCCC2)cc1	D2 antagonist 75
CCCN(CCC)CCCNC(=S)Nc1ccc2nc3n(c(=O)c2c1)CCCCC3	D2 ag-2 32

Screens as filed in PubChem BioAssay.
